Screening data: PubChem BioAssay, several laboratories
MCL1 BIM primary = disrupts human MCL1 binding to BIM-BH3 peptide | AID 2057 | inhibition, % at 10.9 µM | GST-MCL1 / FITC-Bim-BH3 fluorescence polarization | Q07820 | actives 0.68% (n = 320,000);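 active = inhibition above the mean inhibition of all tested compounds plus 3 SD, set per campaign, cut at about 40% in these data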;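 also: 0% = DMSO wells and 100% = unlabeled Bim-BH3 peptide control; higher means more loss of mP so more displacement of Bim peptide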
Target sequence (Q07820 whole entry, looked up): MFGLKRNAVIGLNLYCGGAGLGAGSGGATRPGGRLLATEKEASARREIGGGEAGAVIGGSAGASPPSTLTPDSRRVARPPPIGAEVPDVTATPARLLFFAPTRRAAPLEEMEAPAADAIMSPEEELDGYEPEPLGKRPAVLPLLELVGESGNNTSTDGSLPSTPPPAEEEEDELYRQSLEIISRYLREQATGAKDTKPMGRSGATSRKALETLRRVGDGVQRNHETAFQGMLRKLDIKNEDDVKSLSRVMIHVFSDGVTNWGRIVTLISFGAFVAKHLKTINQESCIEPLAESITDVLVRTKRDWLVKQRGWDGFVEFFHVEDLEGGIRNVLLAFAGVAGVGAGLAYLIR
BCLXL inh = blocks human Bcl-xL binding to Bim BH3 peptide; Q07817; GST-Bcl-xL / FITC-Bim BH3 peptide fluorescence polarization; inhibition, % at 10.9 µM; actives 0.7% (n = 320,000);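 active = inhibition above the mean of all tested compounds plus 3 SD, cutoff set per campaign, cut at about 30% in these data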;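 also: 0% = DMSO wells and 100% = unlabeled Bim-BH3 peptide competitor; inhibitors lower millipolarization by displacing the labeled peptide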
Mcl1-Noxa inh = disrupts binding of human Mcl-1 to Noxa peptide. Q07820. TR-FRET Mcl-1/Noxa peptide binding, 2 h. inhibition, % at 21.7 µM. actives 1.5% (n = 220,000). AID 1022;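 active = compounds that cut the protein-peptide binding signal by more than 50% relative to plate controls in a single-dose test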;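 also: His-tagged Mcl-1 with rhodamine Noxa BH3 peptide and terbium anti-His antibody; 0% = Mcl-1 plus Noxa peptide wells and 100% = peptide-only wells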
Mcl-1 Bim block = inhibitors of Bim-Mcl-1 interaction, human. Q07820. Bead-based flow cytometry, Bim peptide-Mcl-1 binding. inhibition, % at 10 µM. actives 0.1% (n = 190,000). AID 1009; in the data active = inhibition above about 40%;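 also: 0% = no compound tracer wells and 100% = peptide blocker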
GLD-1 RNA inh = GLD-1-TGE RNA interaction inhibition (C. elegans); Q17339; purified GLD-1 + fluorescein TGE RNA, fluorescence polarization; inhibition, % at 5.96 µM; actives 0.44% (n = 320,000); AID 2280;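 active = percent inhibition above a per-plate cutoff, the plate mean of test compounds plus 3 SD, cut at about 30% in these data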;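 also: 0% = DMSO wells with GLD-1 and probe and 100% = wells lacking GLD-1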
Mcl1-Bid inh = Mcl-1/Bid interaction inhibition; Q07820; TR-FRET Mcl-1/Bid-Dy647 peptide binding, 1536-well; inhibition, % at 21.7 µM; actives 0.97% (n = 220,000); AID 1021;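 active = compounds that cut the binding signal by more than half at the single screening dose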;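 also: His-tagged Mcl-1 with europium anti-His antibody binding Bid BH3 peptide; 0% = Mcl-1 plus peptide wells and 100% = peptide-only wells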
BCLXL inh confirm = Bcl-xL (human) inhibition, MCL1 counter-screen confirmation | shares compounds with MCL1 BIM primary | GST-Bcl-xL / FITC-Bim BH3 peptide FP binding | inhibition, % at 10.9 µM | actives 54% (n = 1,700);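 active = inhibition above a cutoff equal to the mean inhibition of all tested compounds plus 3 SD, cut at about 30% in these data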;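 also: 0% = DMSO wells and 100% = unlabeled Bim BH3 control peptide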
MCL1 BIM confirm = confirmation of human MCL1 and BIM-BH3 interaction inhibitors; actives 61% (n = 1,700); shares compounds with MCL1 BIM primary; AID 2168; GST-MCL1 / FITC-Bim-BH3 fluorescence polarization; inhibition, % at 10.9 µM;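 active = inhibition above the average of all tested compounds plus 3 SD, cut at about 40% in these data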;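 also: 0% = DMSO wells and 100% = unlabeled Bim-BH3 control peptide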
Active calls of the source: *. This is a sample that favours compounds with a hit; in the whole collection about 2.3% have one here.

For CC(C)=CCc1cc(-c2oc3cc(O)cc(O)c3c(=O)c2O)ccc1O the results were MCL1 BIM primary 1, BCLXL inh 3 and GLD-1 RNA inh 4.
For O=C(O)CN1C(=O)/C(=C\c2cc([N+](=O)[O-])ccc2OCc2ccccc2Cl)SC1=S the results were MCL1 BIM primary 51*, BCLXL inh 3, GLD-1 RNA inh 4, BCLXL inh confirm 22 and MCL1 BIM confirm 47*.
Screening CCN(CC)S(=O)(=O)c1cccc(C(=O)N/N=C2\CCCC(=O)C2)c1 returned MCL1 BIM primary 56*, BCLXL inh 41*, Mcl1-Noxa inh -1, GLD-1 RNA inh 114*, Mcl1-Bid inh -36, BCLXL inh confirm 8 and MCL1 BIM confirm 13.
For O=C(OCCc1ccccc1)c1cc(O)c(O)c(O)c1 the results were MCL1 BIM primary 54*, BCLXL inh 19, GLD-1 RNA inh -5, BCLXL inh confirm 41* and MCL1 BIM confirm 75*.
Screening CCn1cc(C(=O)NCC(=O)NCCCN2CCOCC2)c(=O)c2cc3c(cc21)OCO3 returned MCL1 BIM primary 10, BCLXL inh 6 and GLD-1 RNA inh 2.
Screening CCc1nc2oc3cc(OC)ccc3c(=O)c2c(=O)n1Cc1ccco1 returned MCL1 BIM primary 21, BCLXL inh 17, Mcl1-Noxa inh 29, Mcl-1 Bim block 1, GLD-1 RNA inh 1 and Mcl1-Bid inh 8.
`CCOC(=O)N1CCN(Cc2ccc(OCC(O)CN3CCCCC3)cc2)CC1` (stereo unspecified) gave MCL1 BIM primary 15, BCLXL inh 5 and GLD-1 RNA inh 8.
For Cc1nnc(C)n1/N=C/c1ccc(-c2ccccc2Cl)o1 the results were MCL1 BIM primary 6, BCLXL inh 6 and GLD-1 RNA inh 2.
For N#Cc1c(-c2ccco2)cc(-c2ccccn2)nc1N the results were MCL1 BIM primary 43*, BCLXL inh 20, Mcl1-Noxa inh 66*, Mcl-1 Bim block 3, GLD-1 RNA inh 23, Mcl1-Bid inh -19, BCLXL inh confirm 14 and MCL1 BIM confirm 15.
CC(=O)n1cc([C@H]2C=C(C(=O)N3CCN(Cc4ccccc4)CC3)O[C@@H](OCCCCO)C2)c2ccccc21 was read as MCL1 BIM primary 70*, BCLXL inh 7, Mcl1-Noxa inh -21, Mcl-1 Bim block -1, GLD-1 RNA inh -7, Mcl1-Bid inh 3, BCLXL inh confirm 15 and MCL1 BIM confirm 23.
For NC(=S)N/N=C/c1coc2cc(Br)ccc2c1=O the results were MCL1 BIM primary -4, BCLXL inh 0, Mcl1-Noxa inh 18, GLD-1 RNA inh -2 and Mcl1-Bid inh -27.
Screening Cc1cccc(-n2c(Cc3cc(=O)[nH]c(=O)[nH]3)nnc2SCC(=O)NCc2ccco2)c1 returned MCL1 BIM primary 13, BCLXL inh 11 and GLD-1 RNA inh 10.
`CCCCC1=CC2=C(c3ccco3)C(=O)C(C)(OC(=O)c3ccc(OC)cc3)C(=O)C2=CN1CCCCO` (stereo unspecified) gave MCL1 BIM primary 89*, BCLXL inh 79*, Mcl1-Noxa inh 4, GLD-1 RNA inh 42*, Mcl1-Bid inh -83, BCLXL inh confirm 13 and MCL1 BIM confirm 10.
`COc1cccc(N2C(=O)CC(Nc3ccc(N4CCOCC4)cc3)C2=O)c1` (stereo unspecified) gave MCL1 BIM primary 28, BCLXL inh 17, Mcl1-Noxa inh 17, Mcl-1 Bim block -1, GLD-1 RNA inh 6 and Mcl1-Bid inh -156.
COC(=O)CCCC1=CC2=CC(=O)C(C)(OC(=O)c3ccco3)C(=O)C2=CO1 (stereo unspecified) was read as MCL1 BIM primary 88*, BCLXL inh 67*, GLD-1 RNA inh 73*, BCLXL inh confirm 75* and MCL1 BIM confirm 110*.
C/C(=N\NC(=O)COc1ccc(C(C)(C)C)cc1)c1ccc(-n2ccnc2)cc1 was read as MCL1 BIM primary 4, BCLXL inh 2, Mcl1-Noxa inh -16, Mcl-1 Bim block -2, GLD-1 RNA inh -1 and Mcl1-Bid inh -1.
